Compound activity (PubChem)
Only some compounds are listed: those with a hit (about 9.5% of all), similar ones and a draw of the others.
SARS PLpro yeast: inhibitors of SARS-CoV papain-like protease in yeast. S. cerevisiae expressing SARS-CoV PLpro, growth rescue. Potency, µM (top dose mostly 32.9 µM), for the others: at the top dose activity, positive = growth rescue, actives largely listed as activators. 0.19% of 330,000 active. AID 485353; further: 0% is about no effect; nearly all actives have a fitted effect of over 55% in size
RE007 growth inh: less growth of the S. pombe RE007 Vpr strain. S. pombe RE007 Vpr strain, BacTiter-Glo ATP luminescence, 24 h. Potency, µM (titrated, usually from 92.2 µM), for inactives: at the top dose activity change, negative = less growth, actives largely listed as inhibitors. 0.21% of 360,000 active; active means well fitted falling curve with a large enough effect; inconclusive means small, poorly fitted or top-dose-only effect; inactive means no such curve, though single readings can be large or run the other way; further: on the % scale 0 is the no-effect control and ±100 the full control effect; nearly all actives have a fitted effect of over 50% in size
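Fission yeast strain RE007, carrying one chromosomally integrated HIV-1 vpr copy, was seeded at OD 0.01 in PMG+AL medium with 23 nL pinned compound. After 24 h at 30 °C and 99% humidity, viability was read by BacTiter-Glo luminescence.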
Pf growth 96h: P. falciparum growth inhibition at 96 hours. P. falciparum luciferase reporter growth, 96 h. Potency, µM (top dose mostly 28.7 µM), for the others: top-dose activity change, negative = inhibition, usual class: inhibitors. 6.9% of 320,000 active; active means well fitted inhibition curve with a large enough effect; inconclusive means small, poorly fitted or top-dose-only effect, or another doubt; inactive means no such curve, though single readings can be large or run the other way; further: on the % scale 0 is the no-effect control and ±100 the full control effect
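P. falciparum expressing integrated firefly luciferase grown in erythrocytes (2% hematocrit, 0.05% parasitemia final) with compounds for 96 hours at 37 C, 5% CO2. Growth inhibition read as loss of luminescence after adding luciferase detection reagent.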
Pf growth 48h: inhibits P. falciparum growth in the first generation, 48 h. P. falciparum luciferase growth in erythrocytes, 48 h. Potency, µM (series often up to 28.7 µM), for inactives: top-dose activity change, negative = inhibition, usual class: inhibitors. 5.9% of 310,000 active. AID 504832; active means well fitted inhibition curve with a large enough effect; inconclusive means small, poorly fitted or top-dose-only effect, or another doubt; inactive means no such curve, though single readings can be large or run the other way; further: on the % scale 0 is the no-effect control and ±100 the full control effect
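Cell-based growth assay: transgenic P. falciparum expressing firefly luciferase, cultured in red cells within RPMI 1640 containing 0.5% w/v Albumax, 24 mM bicarbonate and gentamycin. A drop in luciferase activity indicates inhibition.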
NS1 inh: blocks influenza NS1 protein function | Potency, µM (highest dose often 46.1 µM), without a hit: at the top dose activity, positive = more growth | 0.4% of 270,000 active | AID 2326; further: actives are rising curves; nearly all actives have a fitted effect of over 50% in size
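Read-out: OD600 growth recovery of NS1-expressing budding yeast. Cells grown overnight at 30C in -URA glucose medium, washed, resuspended and diluted 1:100 in 2% galactose assay medium, pH 6.0. Same strain lacking NS1 served as positive control.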
The depositor's hits bear a star; ? = inconclusive; . = no result given. Unless noted, the call rests on the fitted dose curve. Potency means the concentration at half of the fitted maximal effect.

SMILES	SARS PLpro yeast	RE007 growth inh	Pf growth 96h	Pf growth 48h	NS1 inh
COc1ccccc1C(=O)NNC(=O)c1cccc(F)c1	-10%	-19%	79%	120%	-9%
Cc1cccc(N(C(=O)CCC(=O)Nc2cccnc2)C(C(=O)NC2CCCC2)c2ccncc2)c1 (stereo unspecified)	14%	25%	12µM*	?	-3%
O=C(COC(=O)c1ccc([N+](=O)[O-])s1)Nc1ccccc1	-80%	?	-23%	2%	-48%
C=CCNc1nc(Nc2ccc(OC)c(OC)c2)c2sc(-c3ccccc3)cc2n1	.	2%	.	.	.
O=C(NC(=S)Nc1ccccc1[N+](=O)[O-])c1cncc(Br)c1	-5%	-3%	2.6µM*	8%	-7%
N#Cc1cc(C(=O)c2ccccc2OCC(=O)Nc2ccccc2Cl)cn(C2CCCCC2)c1=O	8%	2%	?	?	?
Cc1ccc(-c2nn(-c3ccccc3)cc2C(=O)NCC(c2cccs2)N2CCOCC2)cc1 (stereo unspecified)	-11%	0%	?	?	.
CCc1nnc(NC(=O)CN2CCN(c3nc(-c4ccccc4)cs3)CC2)s1	13%	-8%	9.3µM*	10µM*	-32%
COc1cc(/C=N\NC(=O)CC#N)ccc1OC/C=C/c1ccccc1	3%	-3%	-14%	-21%	15%
Nc1nc2ccccc2n1CCOc1ccc(Br)cc1	-3%	-5%	5%	?	-4%
COC(=O)Cn1c(C(=O)N(C)C)cc2c1C[C@H]1CN(C(=O)c3ccccc3)[C@@](Cc3ccc(F)cc3)(C(=O)OC)[C@@H]21	.	10%	.	.	.
CC(C)C(c1nnnn1C1CCCC1)N1CCc2ccccc21 (stereo unspecified)	2%	-21%	?	?	-21%
Cc1cc2nn(-c3cccc4ccccc34)nc2cc1NC(=O)c1cccs1	-6%	-22%	7.4µM*	.	-7%
Cc1ccc(-n2c(-c3ccccc3)nnc2-c2cccs2)cc1	-4%	1%	5%	2%	-2%
Oc1ccc(Cl)cc1C(C#Cc1ccccc1)N1CCOCC1 (stereo unspecified)	-16%	-9%	10µM*	?	29%
COC(=O)[C@]1(Cc2ccccc2)N[C@H](CN(C)C(=O)c2ccc(F)cc2)[C@@H]2C(=O)N(C)C(=O)[C@@H]21	0%	-6%	.	.	.
CN1OC[C@@H]2CN[C@H](c3ccc(-c4cccc(F)c4)cc3)C[C@@H]21	.	8%	.	.	.
Cn1cnc(S(=O)(=O)N2CCCCC2c2cc(C(=O)NCc3ccc(F)cc3)no2)c1 (stereo unspecified)	.	11%	.	.	.
COc1ccc2cc3cc(C(=O)NCCN4CCc5ccccc5C4)sc3nc2c1	-2%	-4%	2.6µM*	?	-3%
Fc1cccc(F)c1-n1c(CN2CCCC2)csc1=S	2%	-3%	5.9µM*	?	.
COc1ccc2[nH]c(C)c(C(=O)CN3CCN(C/C=C/c4ccccc4)CC3)c2c1	-1%	1%	8.3µM*	?	4%
Cc1ccc(S(=O)(=O)NN2CCCCCC2)cc1	.	-13%	.	.	.
O=C(CN1C(=O)CSc2ncccc21)Nc1cccc(Cl)c1	-1%	14%	2%	17µM*	5%
CCC(CO)Oc1cc(NC(=O)c2ccccc2[N+](=O)[O-])c2ncn(C(C)C)c2c1 (stereo unspecified)	-1%	-1%	.	.	.
COC(=O)C1=C(C)NC2=C(C(=O)CCC2)C1c1coc2ccccc2c1=O (stereo unspecified)	3%	18%	86%	?	-15%
SMILES	SARS PLpro yeast	RE007 growth inh	Pf growth 96h	Pf growth 48h	NS1 inh
CCCCC[n+]1ccn(C2=C([O-])c3ccccc3C(=O)/C2=N\S(=O)(=O)c2ccc(Br)cc2)c1	0%	11%	?	1.9µM*	3%
CS(=O)(=O)Nc1ccc(C2=NN(S(C)(=O)=O)C(c3ccc4c(c3)OCO4)C2)cc1 (stereo unspecified)	-3%	5%	2.9µM*	148%	7%
Cc1ccc2nc(NC(=O)C3CCN(S(=O)(=O)c4cnc[nH]4)CC3)sc2c1	?	1%	12µM*	60%	-11%
C=C[C@@H]1c2cc(C)ccc2N(S(=O)(=O)c2ccc(C)cc2)[C@H](c2ccccc2)C1(C#N)C#N	-3%	7%	?	?	.
COc1ccc([C@H]2N[C@]3(CCCN(Cc4ccco4)C3=O)[C@H]3C(=O)N(Cc4ccccc4)C(=O)[C@@H]23)cc1	.	6%	.	.	.
CN1CCN(C(=O)/C(=C/c2ccccc2)c2ccccc2)CC1	5%	-6%	.	-1%	2%
COc1cc(OC)cc(-c2c(-c3ccc(C(C)=O)cc3)c3cc(-c4cccc5[nH]ccc45)ccc3n2C)c1	2%	19%	.	.	.
O=C1NC(=O)N(c2ccc3c(c2)OCO3)C(=O)/C1=C/c1ccc(N2CCCC2)o1	-21%	4%	1%	?	13%
CCCOc1ccc(C(=O)O/N=C(\CC)c2ccc(C)cc2)cc1	-52%	23%	36%	5%	-6%
CC1=Nc2cc(Cl)ccc2Oc2ccccc21	-2%	-14%	2.1µM*	15%	4%
COc1ccccc1C1CC(c2cccc(NS(C)(=O)=O)c2)=NN1S(=O)(=O)c1ccccc1 (stereo unspecified)	7%	1%	?	?	17%
COc1cc(CNc2ccc(N3CCCCC3)cc2)ccc1OCC(=O)NC(C)(C)C	-8%	?	5.2µM*	8%	-5%
COCCCNC(=O)CC1C(=O)N(Cc2ccccc2)C(C)c2nc3ccccc3n21 (stereo unspecified)	-4%	1%	?	?	.
CC(C)(C)OC(=O)C[C@@H]1C/C=C\C[C@@H](CC(=O)N[C@H](CO)Cc2ccccc2)C(=O)NC[C@H](c2ccccc2)OC1=O	-3%	-2%	.	.	.
Cc1ccccc1OCC(=O)Nc1ccccc1N1CCCCC1	-17%	-12%	10µM*	?	-46%
CC(NC(=O)c1ccc(S(=O)(=O)Nc2ccccc2Cl)cc1)c1ccncc1 (stereo unspecified)	1%	3%	.	.	.
CC1CC(C)CN(C(=O)CCCn2c(=O)c3cccn3c3cccnc32)C1 (stereo unspecified)	-2%	4%	12µM*	?	-1%
c1ccc(Cc2nc3ccccc3n2Cc2ccccc2)cc1	-21%	34%	?	?	-66%
COc1ccccc1N(C)S(=O)(=O)c1ccc(C(=O)N2CCCc3ccccc32)cc1	-2%	1%	?	13µM*	1%
CCc1ccc(NC(=S)NC(=O)c2c(-c3ccccc3Cl)noc2C)cc1	-4%	-4%	7.4µM*	12µM*	9%
O=C(OCC1OC2OC3(CCCCC3)OC2C2OC3(CCCCC3)OC12)c1ccccc1 (stereo unspecified)	-25%	-2%	?	?	2%
Nc1sc(Cc2ccccc2)cc1C(=O)c1c(-c2ccccc2)[nH]c2ccccc12	.	-10%	.	.	.
